PubChem BioAssay (Tox21)
Several values for one entry are separate records, joined by “and”; a condition that tells them apart may be missing. Equal values may be shown once. Inconclusive results are not listed. Activity calls are given as the source filed them. Calls follow the shape of the dose curve; as a rule, active = well fitted inhibition curve with a large enough effect in the repeat runs; inconclusive = weak or mixed curves; inactive = no such curve, though single readings can be large or run the other way.

test: qHTS assay to identify small molecule antagonists of the estrogen related receptor (ERR) signaling pathway from Tox21 library (AID 1224848); conditions: ERR reporter cell line, luciferase antagonist mode, 18 h; series mostly up to 92.4 µM; activity, negative = inhibition: at the top concentration; also: nearly all actives have a fitted effect of over 50% in size
Excerpt: U.S. Tox21 Program National Center for Advancing Translational Sciences [NCATS] NIH Chemical Genomics Center [NCGC] U.S. Environmental Protection Agency [EPA] National Institutes of Environmental Health Sciences [NIEHS] National Toxicology Program [NTP] U.S. Food and Drug Administration [FDA] Tox21 Assay Overview: Estrogen related receptors (ERRs), the first orphan nuclear receptors discovered, play an important role in the control of cellular energy metabolism. ERRs are required for high-energy production in response to the environmental challenges. ERR-alpha was also identified as an adverse marker for breast cancer progression; ERR-alpha-positive tumors have a poor prognosis. To screen and to identify environmental compounds that perturb the ERR signaling pathways could provide valuable information for potential therapeutic or preventive measures in the treatment of metabolic disease. For identifying ERR antagonists, ERR cell line (provided by NTP) has been used to screen Tox21 10K library.
Tox21 Assay Protocol Summary: The ERR cells were dispensed at 2,000 cells/5 ul/well in 1536-well white plates using a Multidrop dispenser. After the assay plates were incubated at a 37 C/5% CO2 incubator for 6 hours, 23 nL of compounds dissolved in DMSO, positive and negative controls or DMSO only was transferred to the assay plate by a pin tool. The plates were incubated at 37 C for 18 hours. 4 ul/well of One-Glo reagent was added into the assay plates using a Flying Reagent Dispenser. After 30-minute incubation at room temperature, the luminescence intensity in the plates was measured using a ViewLux plate reader.
% is scaled to controls: 0 for no effect and ±100 for the full control effect; potency is read from the fitted curve at half-maximal effect.

With N#CC1(c2ccc(F)cc2)CCC(=O)CC1 as the molecule, how does the “activity, negative = inhibition” value read?
The value was 9.63% [at 42.5 µM] (inactive).

With CSc1ccc(/C=C2/C(C)=C(CC(=O)O)c3cc(F)ccc32)cc1 as the molecule, how does the “activity, negative = inhibition” value read?
Its value is -11.3% [at 42.5 µM] (inactive).

Which Potency does the source give for CCc1cc(Cc2cc(CC)c(N)c(CC)c2)cc(CC)c1N here?
The Potency was 27.3 µM (active).

For C1CCCC1, which “activity, negative = inhibition” value is on record?
The value was 14.1% (inactive).

With CCCCCCOC(=O)c1ccc(O)cc1 as the molecule, how does the Potency read?
The Potency was “inactive”.

For CCOc1nc2cccc(C(=O)OC(C)OC(=O)OC3CCCCC3)c2n1Cc1ccc(-c2ccccc2-c2nn[nH]n2)cc1 (stereo not given), which Potency is on record?
The Potency was 34.3 µM (active).

Which “activity, negative = inhibition” value does the source give for Cc1cc(O)c(Cl)c(C)c1Cl here?
The value was 1.16% (inactive).

For CCOC(=O)c1nc(C(Cl)(Cl)Cl)n(-c2ccc(Cl)cc2Cl)n1, which Potency is on record?
Its Potency is 61.1 µM (active).

With C[C@@H]1C[C@H]2[C@@H]3CCC4=CC(=O)C=C[C@]4(C)[C@@]3(Cl)[C@@H](O)C[C@]2(C)[C@@]1(OC(=O)c1ccco1)C(=O)CCl as the molecule, how does the Potency read?
The Potency was 13.3 µM (active).

Which Potency does the source give for O=c1[nH]sc2ccccc12 here?
The Potency was 43.3 µM (active).

Which Potency does the source give for OCCN(CCO)c1nc(N2CCCCC2)c2nc(N(CCO)CCO)nc(N3CCCCC3)c2n1 here?
Its Potency is 13.3 µM (active).

With O=C(Oc1cccc2cccnc12)c1ccccc1 as the molecule, how does the Potency read?
The Potency was 0.133 µM (active).

For CCCN(CCC)C(=O)C(CCC(=O)OCCCN1CCN(CCOC(=O)Cc2c(C)n(C(=O)c3ccc(Cl)cc3)c3ccc(OC)cc23)CC1)NC(=O)c1ccccc1 (stereo not given), which Potency is on record?
The Potency was 29.8 µM (active).

With CC/C(=C(\c1ccc(O)cc1)c1ccc(OCCN(C)C)cc1)c1ccccc1 as the molecule, how does the Potency read?
Its Potency is 48.7 µM (active).

Which “activity, negative = inhibition” value does the source give for CSc1ccc(C(=O)c2[nH]c(=O)[nH]c2C)cc1 here?
The value was 25.6% [at 42.5 µM] (inactive).

For On1ccccc1=S, which Potency is on record?
Its Potency is 1.21 µM (active).

Which Potency does the source give for N=C1N=C(N)c2cc3ccccc3cc21 here?
The Potency was 68.6 µM (active).

Which “activity, negative = inhibition” value does the source give for Cn1cc(C(=O)[C@@H]2CCc3nc[nH]c3C2)c2ccccc21 here?
Its value is -20.8% [at 42.5 µM] (inactive).

Which “activity, negative = inhibition” value does the source give for Cc1cc(N)c(S(=O)(=O)O)cc1Cl here?
The value was 7.63% (inactive).

For CC(C)(C)NC(=O)[C@@H]1C[C@@H]2CCCC[C@@H]2CN1C[C@@H](O)[C@H](Cc1ccccc1)NC(=O)[C@H](CC(N)=O)NC(=O)c1ccc2ccccc2n1, which Potency is on record?
The Potency was 19.6 µM (active).

With Oc1ccc(Cl)cc1Sc1cc(Cl)ccc1O as the molecule, how does the Potency read?
The Potency was 10.8 µM (active) and 11.9 µM (active).

With CCCCCCCCCCCCCCCCCC[N+](C)(C)Cc1ccccc1 as the molecule, how does the Potency read?
Its Potency is 19.5 µM (active).

Which “activity, negative = inhibition” value does the source give for Nc1ccc2cc(S(=O)(=O)O)cc(O)c2c1N=Nc1ccccc1C(F)(F)F here?
Its value is 0.177% (inactive).

With COC(=O)C1=C(C)NC(C)=C(C(=O)OCC(C)C)C1c1ccccc1[N+](=O)[O-] (stereo not given) as the molecule, how does the Potency read?
The Potency was 12.2 µM (active) and 21.1 µM (active).

With CCCCCCCC[P+](CCCCCCCC)(CCCCCCCC)CCCCCCCC as the molecule, how does the Potency read?
Its Potency is 0.108 µM (active).

With CCCCCCCCCCCCCCCCCC[N+](C)(C)C as the molecule, how does the Potency read?
Its Potency is 24.4 µM (active).

With Cc1c(C)c2c(c(C)c1OC(=O)CCC(=O)O)CC[C@@](C)(CCC[C@H](C)CCC[C@H](C)CCCC(C)C)O2 as the molecule, how does the “activity, negative = inhibition” value read?
The value was -34.5% (inactive).

For C=C(C)C(=O)OCC(O)COc1ccc(C(C)(C)c2ccc(OCC(O)COC(=O)C(=C)C)cc2)cc1 (stereo not given), which Potency is on record?
The Potency was 27.3 µM (active).

For COc1c(C)c2c(c(O)c1C/C=C(\C)CCC(=O)O)C(=O)OC2, which “activity, negative = inhibition” value is on record?
The value was -31% [at 42.5 µM] (inactive).

For O=c1[nH]sc2cc(Cl)ccc12, which Potency is on record?
Its Potency is 0.106 µM (active).

For Cc1cc(=O)oc2cc(N(C)C)ccc12, which “activity, negative = inhibition” value is on record?
Its value is 36% (inactive).

With C[n+]1cc2c3c(ccc2c2ccc4cc5c(cc4c21)OCO5)OCO3 as the molecule, how does the Potency read?
The Potency was 2.91 µM (active).

Which Potency does the source give for CCCCCCCC/C=C/CCCCCCCC1=NCCN1CCO here?
The Potency was 54.5 µM (active).

Which “activity, negative = inhibition” value does the source give for Cc1cccc2c1cc1ccc3cccc4ccc2c1c34 here?
Its value is 66.6% (inactive).

With CC(C)(C)C(=O)OCOC(=O)[C@@H]1N2C(=O)[C@@H](NC(=O)[C@H](N)c3ccccc3)[C@H]2SC1(C)C as the molecule, how does the “activity, negative = inhibition” value read?
Its value is 1.34% [at 42.5 µM] (inactive).

Which Potency does the source give for CC[C@@]1(O)C(=O)OCc2c1cc1n(c2=O)Cc2cc3c(CN(C)C)c(O)ccc3nc2-1 here?
Its Potency is 1.19 µM (active).

With C=CC(=O)OCCn1c(=O)n(CCOC(=O)C=C)c(=O)n(CCOC(=O)C=C)c1=O as the molecule, how does the “activity, negative = inhibition” value read?
The value was -131% (inactive).

With CCCC1O[C@@H]2C[C@H]3[C@@H]4CCC5=CC(=O)C=C[C@]5(C)[C@H]4[C@@H](O)C[C@]3(C)[C@]2(C(=O)CO)O1 (stereo not given in full) as the molecule, how does the Potency read?
The Potency was 27.3 µM (active) and 34.4 µM (active).

With CN(C)[C@@H]1C(=O)C(C(N)=O)=C(O)[C@@]2(O)C(=O)C3=C(O)c4c(O)ccc(Cl)c4[C@@H](O)[C@H]3C[C@@H]12 as the molecule, how does the “activity, negative = inhibition” value read?
The value was -19.5% [at 42.5 µM] (inactive).

For Oc1ccc(C2(c3ccc(O)cc3)CC3CC2C2CCCC32)cc1 (stereo not given), which Potency is on record?
The Potency was 58.7 µM (active).
